Out of some 39,000 compounds screened, about 3,300 (8.5%) were called active. This is one part of a sample in which actives are shown more often than they occur.
These compounds were tested on HepG2 (assay: cytotoxicity call (relative viability < 0.9)). Settings: 10 µM.

Compound | cytotoxicity call
CC(C)(C)c1nc[nH]c1/C=c1\[nH]c(=O)/c(=C/c2ccccc2)[nH]c1=O | inactive
COc1cccc2c1C(=O)c1c(O)c3c(c(O)c1C2=O)CC(O)(C(C)=O)CC3OC1CC(N)C(O)C(C)O1.Cl (stereo unspecified) | active
Cn1ccc2ccc(CN)cc21 | inactive
COCC(=O)N1C[C@]2(CCN(CC2)C(=O)CN2CCOCC2)c2c([nH]c3cc(ccc23)OC)[C@@H]1CO | inactive
C[C@@H]1CCCCO[C@H](CN(C)C(=O)Nc2ccc(C(F)(F)F)cc2)[C@@H](C)CN([C@@H](C)CO)C(=O)c2cc(NS(=O)(=O)c3ccc(F)cc3)ccc2O1 | inactive
CC(C)(C)S(=O)N1Cc2cc(C(=O)N[C@@H]3CCN(Cc4ccccc4)C3)nc(-c3cccc(C#CCC4CCCC4)c3)c2[C@@H]1CCO (stereo partly specified) | inactive
COc1ccc(C#Cc2ccc3c(c2)O[C@H](CN(C)S(=O)(=O)c2ccccc2F)[C@@H](C)CN([C@H](C)CO)S3(=O)=O)cc1 | inactive
CC(C)CC#Cc1ccc2c(c1)O[C@@H](CN(C)C(=O)Cc1ccccn1)[C@@H](C)CN([C@@H](C)CO)S2(=O)=O | inactive
C[C@@H]1CN([C@H](C)CO)C(=O)c2cc(NC(=O)Nc3cccc4ccccc34)ccc2O[C@@H]1CN(C)Cc1ccc(C(=O)Nc2ccccc2N)cc1 | active
C[N+](C)(C)C[C@H](O)CC(=O)O | inactive
Nc1ncnc(NC[C@H]2CCCO2)c1[N+](=O)[O-] | inactive
C[C@@H]1CN([C@H](C)CO)C(=O)c2cccc(NC(=O)Nc3cccc4ccccc34)c2O[C@H]1CN(C)C(=O)Nc1ccc2c(c1)OCO2 | inactive
COc1ccc(S(=O)(=O)Nc2ccc3c(c2)C(=O)N([C@H](C)CO)C[C@@H](C)[C@@H](CN(C)Cc2ccc(C(F)(F)F)cc2)OCCCC[C@H](C)O3)cc1 | inactive
C[C@H](CO)N1C[C@H](C)[C@H](CN(C)Cc2ccc(Cl)c(Cl)c2)Oc2ccc(NC(=O)Nc3cccc4ccccc34)cc2CC1=O | inactive
C[C@H]1CN([C@@H](C)CO)C(=O)c2cccc(NS(=O)(=O)c3ccccc3)c2O[C@H]1CN(C)S(=O)(=O)c1ccc(F)cc1 | inactive
C[C@H](CO)N1C[C@H](C)[C@@H](CN(C)Cc2ccc(-c3ccccc3)cc2)Oc2ccc(NC(=O)Nc3ccc4c(c3)OCO4)cc2C1=O | inactive
CCc1c(c/2[nH]c1/C=C/1\N=C(/C(=C/3\N=C(/C=C/4\N/C(=C2)C(=C4C)C=C)[C@@H](C)[C@@H]3CCC(=O)O)CC(=O)N[C@@H](CC(=O)O)C(=O)O)C(=C1C)C(=O)O)C | inactive
Cn1c(S(=O)(=O)CC(N)=O)nc2ccccc21 | inactive
C[C@@H]1CN([C@H](C)CO)C(=O)c2cccc(NC(=O)Nc3ccccc3)c2O[C@H]1CN(C)Cc1ccc(C(=O)Nc2ccccc2N)cc1 | inactive
C[C@H]1CCCCO[C@@H](CN(C)Cc2ccc3c(c2)OCO3)[C@@H](C)CN([C@@H](C)CO)C(=O)c2cc(NS(=O)(=O)c3ccc(F)cc3)ccc2O1 | inactive
COc1ccc(S(=O)(=O)Nc2ccc3c(c2)C(=O)N([C@@H](C)CO)C[C@@H](C)[C@H](CN(C)Cc2ccc(C(F)(F)F)cc2)OCCCC[C@@H](C)O3)cc1 | active
